# Compound activity from PubChem BioAssay.
# Sampled rows, rich in hits. Any-hit rate of the full collection: about 4.6%.
# VACV mCherry inh = qHTS for Stage-Specific Inhibitors of Vaccinia Orthopoxvirus: mCherry Reporter Primary qHTS; Vaccinia virus mCherry reporter infection, fluorescence; Potency, µM (titrated, usually from 36.5 µM), without a hit: top-dose activity change, negative = inhibition, usual class: inhibitors; actives 0.63% (n = 310,000); AID 720579, 2013; calls by dose curve; tested in A549 cells; further: nearly all actives have a fitted effect of over 35% in size
# Marburg entry inh = qHTS for inhibitors of binding or entry into cells for Marburg Virus | Marburg virus pseudotyped entry inhibition, cell reporter | Potency, µM (highest dose often 37.8 µM), for inactives: top-dose activity change, negative = inhibition, most hits filed as inhibitors | actives 1.8% (n = 300,000); calls by dose curve; tested in HEK293 cells
# HCV inhibitor = qHTS Assay for Inhibitors of Hepatitis C Virus (HCV). Huh7.5.1 HCVcc-Cre infection, luciferase reporter, 44 h. Potency, µM (doses to about 41.8 µM), for the others: at the highest dose activity change, negative = inhibition, actives largely listed as inhibitors. actives 3.4% (n = 340,000); active means well fitted inhibition curve with a large enough effect; inconclusive means small, poorly fitted or top-dose-only effect, or another doubt; inactive means no such curve, though single readings can be large or run the other way
#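 Compounds are dispensed onto cells plated 4 h earlier at 1,000 per well, with HCVcc-Cre virus (about 0.5 moi) added next. Following 44 h of culture, luminescent signal is measured for 15 sec after 15 min with substrate at room temperature.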
# VACV Venus inh = qHTS for Stage-Specific Inhibitors of Vaccinia Orthopoxvirus: Venus Reporter Primary qHTS. Vaccinia virus Venus reporter expression, fluorescence. Potency, µM (titrated, usually from 36.5 µM), for the others: at the top dose activity change, negative = inhibition, usual class: inhibitors. actives 0.46% (n = 330,000); calls by dose curve; tested in A549 cells; further: nearly all actives have a fitted effect of over 30% in size
# LASV entry inh = qHTS for Inhibitors of binding or entry into cells for Lassa Virus; Lassa virus pseudotype entry inhibition, cell reporter; Potency, µM (highest dose often 37.9 µM), for the others: at the top dose activity change, negative = inhibition, usual class: inhibitors; actives 1.2% (n = 300,000); AID 540256, 2011; calls by dose curve; tested in HEK293 cells; further: nearly all actives have a fitted effect of over 50% in size
# The depositor's hits bear a star; i = inactive; ? = inconclusive; nt = no result given; [ ] = remark or other dose. On the % scale 0 is the no-effect control and ±100 the full control effect; potency means the concentration at half of the fitted maximal effect.
SMILES,VACV mCherry inh,Marburg entry inh,HCV inhibitor,VACV Venus inh,LASV entry inh
O=C1/C(=C\c2cccs2)N=C(c2cccs2)N1Nc1ccccc1,-4%,-6%,?,-15%,-4%
Cc1cc(C)nc(-n2nc(C)c3c2NC(=O)CC3c2ccccc2OC(C)C)n1 (stereo unspecified),-5%,-23%[46.1 µM],nt,-4%,-3%[46.1 µM]
O=C(/C=C\c1ccccc1[N+](=O)[O-])Nc1ccccc1,nt,nt,-25%,nt,nt
COc1ccc(CN(C)C(c2ccccc2)c2nnnn2-c2ccccc2C)c(OC)c1C (stereo unspecified),nt,?,-28%,-12%,?
CN(c1ccccc1)S(=O)(=O)c1ccc(NC(=O)c2ccco2)cc1,0%,?,-3%,-10%,?
CC(=O)N1CCc2cc(S(=O)(=O)CCC(=O)N3CCN(c4cccc(C)c4C)CC3)ccc21,-15%,7%[46.1 µM],nt,-13%,-15%[46.1 µM]
Cc1cccc(COCC(Cc2ccccc2)N2CCN(C(=O)c3cccc(C)c3)CCC2=O)c1 (stereo unspecified),-16%,-39%,-9%[8.37 µM],-27%,7.3µM*
CC(C)(C)c1ccc(C(=O)NCCC(=O)Nc2cc(Cl)ccc2N2CCOCC2)cc1,nt,nt,11µM*,nt,nt
CN(C)c1ccc(/C=C/c2cnnc3ccccc23)cc1,-5%,nt,nt,68%,nt
COc1ccc(OC)c(NC(=O)C2CCN(S(=O)(=O)c3ccc4c(c3)CCCC(=O)N4)CC2)c1,-4%,nt,nt,-4%,4%[46.1 µM]
O=C1CC(c2ccccc2)Cc2nc(N3CCc4ccccc4C3)ncc21 (stereo unspecified),nt,15%,-4%,nt,15µM*
Cc1ccc(C)c(C(Nc2ccccc2)c2ccc3ccc(C)nc3c2O)c1 (stereo unspecified),7.9µM*,nt,nt,?,nt
Cc1cc2cc3c(cc2nc1SCC(=O)N1c2ccccc2CC1C)OCO3 (stereo unspecified),nt,?,4µM*,-13%,?
CC[C@]12c3[nH]c4ccc(Cl)cc4c3CCN1C(=O)[C@@H](CC(=O)NC/C=C(\C)CCC=C(C)C)C[C@@H]2C(=O)N1CCN(C(=O)C2CC2)CC1,-25%,nt,22µM*,?,nt
Cc1cc(N/C=C/C(=O)c2cccs2)ccc1F,nt,nt,-11%,nt,nt
COCC(=O)O[C@]1(CCN(C)CCCc2nc3ccccc3[nH]2)CCc2cc(F)ccc2[C@@H]1C(C)C,-17%,7.3µM*,?,?,5.2µM*
COc1ccc(OC)c(CNS(=O)(=O)c2c(C(=O)N3CCC(C)CC3)c(C)n(C)c2C)c1,-11%,nt,nt,-3%,13%[46.1 µM]
CCCOc1ccc(OC(=O)c2cn(-c3ccc(OC)cc3)c(=O)c3ccccc23)cc1,6%,nt,nt,-4%,?
O=C1OC(c2ccc(O)cc2)(c2ccc(O)cc2)c2ccccc21,-8%,?,?,?,?
Cc1nc(N2CCN(c3ccccc3)CC2)nc2c1C(=O)CC(C)C2 (stereo unspecified),nt,?,11µM*,nt,5%
CC(=O)OC(C)(C)/C=C/C(=O)[C@](C)(O)C1[C@H](O)C[C@@]2(C)C3CC=C4C(C[C@H](O)C(=O)C4(C)C)[C@]3(C)C(=O)C[C@]12C (stereo partly specified),0.5µM*,nt,-19%,2.5µM*,nt
COc1cc2c(cc1OC)C1(Nc3c-2c(C)nn3-c2ccccc2)C(=O)Nc2ccccc21 (stereo unspecified),-22%[1.46 µM],-4%,-27%,?,?
CNc1ccccc(C(=O)/C=C/c2ccccc2OC)c1=O,-24%,11µM*,?,?,?
O=C(N/N=C/c1ccc(O)cc1O)c1ccc(CN2C(=O)c3cccc4cccc2c34)cc1,2.5µM*,3.2µM*,?,?,5.2µM*
COc1ccc(C(NCC(=O)NC(C)c2ccc(Cl)cc2)c2ccccc2)cc1 (stereo unspecified),nt,nt,11µM*,nt,nt
SMILES,VACV mCherry inh,Marburg entry inh,HCV inhibitor,VACV Venus inh,LASV entry inh
Cc1ccc(C)c(N2C(=O)N(Cc3ccccc3C)c3ccccc3S2(=O)=O)c1,0%,nt,nt,-12%,-6%[46.1 µM]
CCOc1cc(S(=O)(=O)n2cc(-c3ccc(F)cc3)c(N)n2)cc(OCC)c1OCC,nt,?,6.3µM*,?,?
CC1CN(CCNC(=O)C2CCCc3c2[nH]c2ccccc32)Cc2ccccc2O1 (stereo unspecified),-15%,nt,nt,-11%,nt
c1ccc(N(c2ccccc2)c2nc(N3CCOCC3)nc(N3CCOCC3)n2)cc1,nt,1%,nt,nt,nt
CC(NC(=O)/C(C#N)=C/c1ccc(Cl)c([N+](=O)[O-])c1)c1ccccc1 (stereo unspecified),nt,?,35µM*,nt,?
COc1cc(NC(=O)CSc2nnc(C)n3c2cc2oc(C)cc23)cc(OC)c1,-4%,nt,nt,-8%,10%[46.1 µM]
O=S(=O)(c1ccc(Oc2ccc3c(c2)OCO3)c(S(=O)(=O)N2CCOCC2)c1)N1CCOCC1,15%,nt,nt,-13%,nt
CC1C=CC(C)C(C(=O)c2ccccc2)C1C(=O)c1ccccc1 (stereo unspecified),i,nt,nt,-5%,nt
